Measured values reported in PubChem BioAssay (Tox21).
“And” between values parts separate entries of the source, which are not always exact repeats. Equal values may be shown once. Results filed as inconclusive are left out. Some compounds were tested as several samples or in several runs, with calls that do not always agree. The source made the active and inactive calls. Unless noted, calls come from the whole dose curve; as a rule, active = well fitted curve in the direction sought with a large enough effect in the repeat runs; inconclusive = weak or mixed curves; inactive = no such curve, though single readings can be large; an effect the other way counts as inactive or inconclusive.

Tests used:
[1] = target: Aryl hydrocarbon receptor (Homo sapiens) (UniProt P35869); assay: qHTS assay to identify small molecule that activate the aryl hydrocarbon receptor (AhR) signaling pathway (AID 743085); note: nearly all actives have a fitted effect of over 15% in size; note: potency is the fitted concentration of half-maximal effect;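 for activation: HG2L7.5c1 human HepG2 liver cells with stably integrated DRE-driven firefly reporter; series mostly up to about 70 µM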
Aryl hydrocarbon receptor (Homo sapiens), sequence (P35869 whole entry, looked up): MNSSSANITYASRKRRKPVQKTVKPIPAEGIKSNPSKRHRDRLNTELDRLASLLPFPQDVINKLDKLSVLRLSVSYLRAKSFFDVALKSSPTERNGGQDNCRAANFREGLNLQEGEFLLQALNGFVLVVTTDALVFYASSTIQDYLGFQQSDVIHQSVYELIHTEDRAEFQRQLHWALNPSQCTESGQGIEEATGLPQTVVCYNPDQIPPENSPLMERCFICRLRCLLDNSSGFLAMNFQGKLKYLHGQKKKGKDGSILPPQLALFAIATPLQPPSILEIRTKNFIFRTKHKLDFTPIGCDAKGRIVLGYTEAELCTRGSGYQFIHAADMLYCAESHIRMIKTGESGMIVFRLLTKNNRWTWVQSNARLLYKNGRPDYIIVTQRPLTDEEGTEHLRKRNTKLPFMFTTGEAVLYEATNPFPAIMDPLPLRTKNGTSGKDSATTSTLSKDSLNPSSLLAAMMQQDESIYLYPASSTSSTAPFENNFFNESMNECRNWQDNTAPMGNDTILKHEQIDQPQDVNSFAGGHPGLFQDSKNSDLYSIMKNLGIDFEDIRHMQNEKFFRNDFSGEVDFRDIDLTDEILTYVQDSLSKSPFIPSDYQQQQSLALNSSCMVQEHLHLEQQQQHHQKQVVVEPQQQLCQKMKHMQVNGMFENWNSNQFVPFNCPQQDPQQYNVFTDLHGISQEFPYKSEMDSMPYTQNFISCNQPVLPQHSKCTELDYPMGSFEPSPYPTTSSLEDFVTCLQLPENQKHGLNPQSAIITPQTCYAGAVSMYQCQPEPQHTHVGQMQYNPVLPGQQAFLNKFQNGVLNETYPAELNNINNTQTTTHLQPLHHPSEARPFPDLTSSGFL
In short: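 A multiplexed format paired cell viability (CellTiter-Fluor fluorescence) with AhR-dependent luciferase output (ONE-Glo luminescence) in the same wells of HepG2 DRE-luc cells after 24 h compound exposure at 37C.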

[2] = qHTS assay to identify small molecule that activate the aryl hydrocarbon receptor (AhR) signaling pathway - cell viability counter screen (AID 743086);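 note: HepG2 liver cells carrying the AhR DRE luciferase reporter; series mostly up to about 70 µM; nearly all actives have a fitted effect of over 45% in size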
In short: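 HepG2-AhR-luc (HG2L7.5c1) cells, 4000/well, were preincubated 5 h at 37C, exposed to compound in qHTS format for 24 hr at 37C, then given CellTiter-Fluor for 30 min; viability was read as fluorescence in the reporter wells.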

[3] = target: Peroxisome proliferator-activated receptor gamma (Homo sapiens) (UniProt P37231); assay: qHTS assay to identify small molecule agonists of the peroxisome proliferator-activated receptor gamma (PPARg) signaling pathway (AID 743094; active = well fitted activation curve with a large enough effect in the signal ratio in the repeat runs, not every such curve was filed as active; the % refers to the signal ratio)
Peroxisome proliferator-activated receptor gamma (Homo sapiens), sequence (P37231 whole entry, looked up): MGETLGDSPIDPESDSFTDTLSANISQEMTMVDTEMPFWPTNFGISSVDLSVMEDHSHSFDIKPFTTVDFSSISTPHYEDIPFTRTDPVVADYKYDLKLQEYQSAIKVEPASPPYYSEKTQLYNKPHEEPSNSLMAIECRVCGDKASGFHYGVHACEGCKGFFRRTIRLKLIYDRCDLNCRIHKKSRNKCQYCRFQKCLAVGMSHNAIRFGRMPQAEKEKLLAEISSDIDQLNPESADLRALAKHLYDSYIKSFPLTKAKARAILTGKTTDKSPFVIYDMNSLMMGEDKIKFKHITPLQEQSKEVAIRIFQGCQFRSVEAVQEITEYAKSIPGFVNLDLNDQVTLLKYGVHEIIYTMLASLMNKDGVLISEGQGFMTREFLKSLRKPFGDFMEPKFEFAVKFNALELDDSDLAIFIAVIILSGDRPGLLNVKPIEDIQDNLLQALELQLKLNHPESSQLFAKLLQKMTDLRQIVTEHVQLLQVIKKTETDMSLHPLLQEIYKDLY
In short: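 Reporter activation was scored by fluorescence of cleaved LiveBLAzer B/G substrate (1 h, room temperature) in PPARg-bla HEK293H cells previously treated 17 h at 37C with DMSO-dissolved compounds.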

[4] = target: Peroxisome proliferator-activated receptor gamma (Homo sapiens) (UniProt P37231); assay: qHTS assay to identify small molecule antagonists of the peroxisome proliferator-activated receptor gamma (PPARg) signaling pathway (AID 743191; calls by dose curve; note: series mostly up to about 63 µM; nearly all actives have a fitted effect of over 30% in size)
In short: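 GeneBLAzer PPARg UAS-bla HEK293H cells carrying a UAS-driven beta-lactamase reporter were plated at 3000 cells/well, preincubated 5 h at 37C, then given compound for 17 h at 37C; LiveBLAzer B/G FRET substrate was read after 1 h at room temperature.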

[5] = qHTS assay to identify small molecule antagonists of the peroxisome proliferator-activated receptor gamma (PPARg) signaling pathway - cell viability counter screen (AID 743194); note: nearly all actives have a fitted effect of over 55% in size
In short: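 PPARg-UAS-bla HEK293H cells were plated, rested 5 h at 37 C, then treated with compounds plus rosiglitazone (50 nM final) for 17 h at 37 C; viability was then read by CellTiter-Glo luminescence after 30 min at room temperature.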

[6] = qHTS assay for small molecule agonists of the antioxidant response element (ARE) signaling pathway (AID 743202; active = well fitted activation curve with a large enough effect in the signal ratio in the repeat runs, not every such curve was filed as active; the % refers to the signal ratio; note: potency is the fitted concentration of half-maximal effect)
In short: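 Following a 16 h, 37 C exposure of reporter HepG2 cells (ARE-driven beta-lactamase, 2,000 cells/well) to compounds, FRET substrate was applied for 2 h at room temperature and fluorescence intensity recorded.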

[7] = qHTS assay for small molecule activators of the heat shock response signaling pathway - cell viability counter screen (AID 743209); note: nearly all actives have a fitted effect of over 50% in size
In short: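 Viability of HSE-bla HeLa cells is measured with CellTiter-Glo in the wells already used for the reporter read. Compound exposure lasts 5 h at 37 C, and luminescence is read after 30 min at room temperature.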

[8] = qHTS assay to identify small molecule agonists of the peroxisome proliferator-activated receptor delta (PPARd) signaling pathway - cell viability counter screen (AID 743211); note: nearly all actives have a fitted effect of over 55% in size; note: potency is the fitted concentration of half-maximal effect
In short: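 Tox21 library compounds, delivered in DMSO, were incubated 17 h with PPARd-bla HEK293H cells; cytotoxicity was taken from CellTiter-Glo luminescence read 30 min after reagent addition.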

[9] = target: Peroxisome proliferator-activated receptor delta (Homo sapiens) (UniProt Q03181); assay: qHTS assay to identify small molecule agonists of the peroxisome proliferator-activated receptor delta (PPARd) signaling pathway (AID 743212; calls by dose curve)
Peroxisome proliferator-activated receptor delta (Homo sapiens), sequence (Q03181 whole entry, looked up): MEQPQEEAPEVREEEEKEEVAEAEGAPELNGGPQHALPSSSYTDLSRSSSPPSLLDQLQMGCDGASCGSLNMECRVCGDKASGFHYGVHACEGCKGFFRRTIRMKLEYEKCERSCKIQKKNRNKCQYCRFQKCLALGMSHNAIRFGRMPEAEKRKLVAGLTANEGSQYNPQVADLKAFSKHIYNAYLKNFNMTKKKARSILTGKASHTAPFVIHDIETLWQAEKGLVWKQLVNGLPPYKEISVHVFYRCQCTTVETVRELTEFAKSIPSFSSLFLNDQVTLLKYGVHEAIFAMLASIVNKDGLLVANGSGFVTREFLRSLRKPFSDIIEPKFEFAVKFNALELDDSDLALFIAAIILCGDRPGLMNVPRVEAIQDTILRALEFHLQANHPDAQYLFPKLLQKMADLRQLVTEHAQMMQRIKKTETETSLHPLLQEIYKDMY
In short: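 Beta-lactamase reporter read by fluorescence (LiveBLAzer B/G FRET, 2 h, room temperature). Test agents, in DMSO, incubated at 37 C with PPARd-bla HEK293H cells.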

[10] = qHTS assay to identify small molecule antagonists of the peroxisome proliferator-activated receptor delta (PPARd) signaling pathway - cell viability counter screen (AID 743213); note: nearly all actives have a fitted effect of over 50% in size; note: potency is the fitted concentration of half-maximal effect
In short: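 Cytotoxicity counter screen: CellTiter-Glo luminescence read 30 min after addition, in the same wells as the reporter assay. There, PPARd UAS-bla HEK293H cells (3000/well) were treated 17 h at 37 C with compound and 300 nM L165041.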

[11] = qHTS assay to identify small molecule agonists of the farnesoid-X-receptor (FXR) signaling pathway - cell viability counter screen (AID 743218); note: nearly all actives have a fitted effect of over 45% in size
In short: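 Viability of FXR-bla HEK 293T cells is measured by ATP-based CellTiter-Glo luminescence following 16 h compound treatment at 37 C and a prior 2 h room-temperature beta-lactamase substrate step.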

[12] = target: Bile acid receptor (Homo sapiens) (UniProt Q96RI1); assay: qHTS assay to identify small molecule agonists of the farnesoid-X-receptor (FXR) signaling pathway (AID 743220; active = well fitted activation curve with a large enough effect in the signal ratio in the repeat runs, not every such curve was filed as active; the % refers to the signal ratio)
Bile acid receptor (Homo sapiens), sequence (Q96RI1 whole entry, looked up): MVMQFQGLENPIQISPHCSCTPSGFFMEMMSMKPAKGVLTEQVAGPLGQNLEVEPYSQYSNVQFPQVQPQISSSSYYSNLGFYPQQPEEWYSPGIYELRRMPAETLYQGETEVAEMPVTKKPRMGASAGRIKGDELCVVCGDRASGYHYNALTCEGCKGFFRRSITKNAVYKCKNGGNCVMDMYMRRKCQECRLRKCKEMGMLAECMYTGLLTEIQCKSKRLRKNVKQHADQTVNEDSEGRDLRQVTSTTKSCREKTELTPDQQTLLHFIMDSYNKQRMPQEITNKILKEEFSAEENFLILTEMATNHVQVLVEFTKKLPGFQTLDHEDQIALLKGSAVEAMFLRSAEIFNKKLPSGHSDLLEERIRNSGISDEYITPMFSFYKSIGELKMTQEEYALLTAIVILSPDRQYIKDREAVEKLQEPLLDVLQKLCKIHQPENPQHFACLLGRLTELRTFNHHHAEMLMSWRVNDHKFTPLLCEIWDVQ
In short: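 FXR-UAS-bla HEK 293T cells carrying a UAS-driven beta-lactamase reporter were plated for 5 h at 37C/5% CO2, then exposed to DMSO-dissolved Tox21 10K compounds for 16 h at 37C. A LiveBLAzer B/G FRET substrate was loaded for 2 h at room temperature before fluorescence reading.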

[13] = qHTS assay to identify small molecule antagonists of the farnesoid-X-receptor (FXR) signaling pathway - cell viability counter screen (AID 743221; active = well fitted cell-killing curve with a large enough effect in the repeat runs, not every such curve was filed as active; note: nearly all actives have a fitted effect of over 50% in size)
In short: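 Cytotoxicity is taken from ATP luminescence (CellTiter-Glo, 30 min, room temperature) in FXR-bla HEK 293T cells previously incubated 16 h at 37 C with compound and chenodeoxycholic acid at 50 uM final.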

[14] = target: Vitamin D3 receptor (Homo sapiens) (UniProt P11473); assay: qHTS assay to identify small molecule agonists of the vitamin D receptor (VDR) signaling pathway (AID 743222; calls by dose curve)
Vitamin D3 receptor (Homo sapiens), sequence (P11473 whole entry, looked up): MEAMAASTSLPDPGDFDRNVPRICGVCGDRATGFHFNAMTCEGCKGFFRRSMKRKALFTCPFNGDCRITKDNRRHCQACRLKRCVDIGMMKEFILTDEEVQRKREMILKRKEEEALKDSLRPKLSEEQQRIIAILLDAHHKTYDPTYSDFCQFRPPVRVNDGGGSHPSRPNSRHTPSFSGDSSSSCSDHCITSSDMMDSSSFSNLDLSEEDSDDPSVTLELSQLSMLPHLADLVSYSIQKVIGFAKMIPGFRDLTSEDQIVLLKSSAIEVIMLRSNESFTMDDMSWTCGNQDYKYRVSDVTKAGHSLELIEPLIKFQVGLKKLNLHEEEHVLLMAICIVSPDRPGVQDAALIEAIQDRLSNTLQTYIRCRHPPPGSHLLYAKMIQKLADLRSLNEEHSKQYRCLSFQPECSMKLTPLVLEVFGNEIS
In short: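 Fluorescence from cleaved LiveBLAzer B/G FRET substrate served as readout. VDR-bla cells had been treated 16 h at 37C with test compounds in DMSO, following a 4 h settling period, and substrate was loaded for 2 h at RT.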

[15] = qHTS assay to identify small molecule agonists of the vitamin D receptor (VDR) signaling pathway - cell viability counter screen (AID 743224); note: series mostly up to about 63 µM; nearly all actives have a fitted effect of over 50% in size
In short: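 Compounds were pin-transferred onto VDR-bla cells plated 4 h earlier; following 16 h incubation at 37C, cell viability was quantified by CellTiter-Glo luminescence after 30 min at room temperature.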

[16] = qHTS assay for small molecule agonists of the antioxidant response element (ARE) signaling pathway - cell viability counter screen (AID 743203; calls by dose curve; note: nearly all actives have a fitted effect of over 55% in size)
In short: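 Viability counter screen: stably transfected ARE-bla HepG2 line, 16 hrs compound exposure at 37C/5% CO2, ATP-based CellTiter-Glo luminescence measured in the reporter wells.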

[17] = qHTS assay for small molecule activators of the heat shock response signaling pathway (AID 743210; active = well fitted activation curve with a large enough effect in the signal ratio in the repeat runs, with a control signal flat, not every such curve was filed as active; the % refers to the signal ratio; note: series mostly up to about 63 µM)
In short: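 Heat shock element–beta-lactamase HeLa reporter cells; qHTS with compounds for 5 h at 37 C; detection by FRET substrate fluorescence after 2.5 h at RT.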

[18] = target: Peroxisome proliferator-activated receptor delta (Homo sapiens) (UniProt Q03181); assay: qHTS assay to identify small molecule antagonists of the peroxisome proliferator-activated receptor delta (PPARd) signaling pathway (AID 743215; active = well fitted inhibition curve with a large enough effect in the signal ratio in the repeat runs, not every such curve was filed as active; the % refers to the signal ratio;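 note: cells stimulated with agonist L165041 at 300 nM final during compound exposure; series mostly up to about 62 µM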)
In short: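 Plated HEK293H PPARd-bla cells rested 5 h at 37 C and 5% CO2. Compound, then agonist L165041 at 300 nM final, was added; 17 h at 37 C followed. Substrate loading, 2 h room temperature, fluorescence measured.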

[19] = target: Bile acid receptor (Homo sapiens) (UniProt Q96RI1); assay: qHTS assay to identify small molecule antagonists of the farnesoid-X-receptor (FXR) signaling pathway (AID 743217; active = well fitted inhibition curve with a large enough effect in the signal ratio in the repeat runs, not every such curve was filed as active; the % refers to the signal ratio)
In short: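 Screen of the Tox21 10K library in quantitative HTS format using FXR-UAS-bla HEK 293T reporter cells. Agonist chenodeoxycholic acid, 50 uM final, added with compounds; 16 h incubation at 37 °C; beta-lactamase FRET fluorescence measured.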

[20] = target: Vitamin D3 receptor (Homo sapiens) (UniProt P11473); assay: qHTS assay to identify small molecule antagonists of the vitamin D receptor (VDR) signaling pathway (AID 743223; active = well fitted inhibition curve with a large enough effect in the signal ratio in the repeat runs, not every such curve was filed as active; the % refers to the signal ratio)
In short: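 Quantitative HTS in VDR-bla reporter cells stimulated with 1alpha,25-dihydroxyvitamin D3, 3 nM final. Compound exposure 16 h, 37C, 5% CO2. Read-out: beta-lactamase FRET substrate fluorescence, 2 h RT.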

Measured: Potency

CC(=O)Nc1ccc(N)cc1
not listed: [16] | [17] | [18] | [19] | [20]
inactive: all other assays above

Cc1cnc(C)c(C)n1
not listed: [12] | [19] | [20]
inactive: all other assays above

c1ccc(COCc2ccccc2)cc1
not listed: [12] | [15] | [18] | [19] | [20]
inactive: all other assays above

C[Si](NC1CCCCC1)(NC1CCCCC1)NC1CCCCC1
not listed: [6] | [13] | [16]
inactive: all other assays above

CCCCCCCCCCCCCCC[C@H](O)[C@@H](N)CO
not listed: [6] | [10] | [11] | [12] | [14] | [16] | [19] | [20]
inactive: all other assays above

O=C(O)c1cccc(O)c1
not listed: [9] | [10] | [12] | [14] | [18] | [20]
inactive: all other assays above

Nc1ccc(S(=O)(=O)O)c(N)c1
not listed: [12] | [19]
inactive: all other assays above

Cc1oncc1C(=O)Nc1ccc(C(F)(F)F)cc1
active: [1] 1.14 µM and 21.7 µM | [6] 30.6 µM | [10] 49 µM
54.9 µM (active) and inactive: [8]
not listed: [14] | [15] | [19] | [20]
inactive: all other assays above
